Among the test systems are DU-145 prostate; K-562 leukemia; MALME-3M melanoma; MDA-MB-231 breast; RXF 393 renal; SF-268 CNS; SF-295 CNS; SF-539 CNS; UACC-257 melanoma; M14 melanoma.
What all share (assay): NCI-60 one-dose screen, 48 h (100 = growth as untreated, 0 = no growth, -100 = all killed)
Holding throughout (conditions): 10 µM unless noted

Consider 21 compounds from PubChem BioAssay (NCI).

About 83,000 compounds went through this panel and 20% of them were active in at least one assay; those are over-represented in the sample as a whole.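 Single-dose data. Exposure time 48 hours. Values below 10 considered active.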 Values without a mark were called inactive. The source made the active and inactive calls.

For the compound `O=C(c1ccc(-c2ccccc2)cc1)c1ccc([N+](=O)[O-])cc1`, the growth in the assay on DU-145 prostate was 121%; in the assay with K-562 leukemia, 69.8%; in the assay on MALME-3M melanoma, 163%; with MDA-MB-231 breast, 90.8%; in the assay on RXF 393 renal, 109%; in the assay on SF-268 CNS it was 102%. The growth with SF-295 CNS was 83.6%; with SF-539 CNS, 107%; with UACC-257 melanoma it was 121%; in the assay with M14 melanoma it was 94.5%.
Take `CCOC(=O)c1c(NC(=O)c2ccc(C(C)C)cc2)sc2c(CN(C)C)c(O)ccc12`: the growth in the assay with DU-145 prostate is 78.2%; in the assay with K-562 leukemia, -31.3% (active); with MALME-3M melanoma it was -45.5% (active); in the assay on MDA-MB-231 breast, 58.4%; in the assay on RXF 393 renal it was 44.2%; with SF-268 CNS, 91.4%. Moreover, the growth with SF-295 CNS is 4.37% (active); with SF-539 CNS, 75%; in the assay on UACC-257 melanoma it was 67.3%; in the assay with M14 melanoma, -64% (active).
Turning to `O=C(Nc1ncc(Cc2ccc(Cl)c(C(F)(F)F)c2)s1)c1ccc2nnsc2c1`, the growth in the assay on DU-145 prostate is 53.7%; in the assay with K-562 leukemia, 24.7%; in the assay on MALME-3M melanoma, 48.7%; in the assay with MDA-MB-231 breast, 67.4%; in the assay on RXF 393 renal it was 75.6%; in the assay with SF-268 CNS, 50.7%. Besides, the growth in the assay with SF-295 CNS was 20%; in the assay with SF-539 CNS it was 5.13% (active); with UACC-257 melanoma it was 64.9%; with M14 melanoma it was 32.2%.
Consider `CN(C)C1CCN(Cc2ccc(NC(=O)c3cncc(C#Cc4cnc(N)c5ncccc45)c3)cc2C(F)(F)F)CC1`, for which the growth in the assay with DU-145 prostate was 64.1%; with K-562 leukemia, 1.29% (active); in the assay with MALME-3M melanoma, -63.1% (active); with MDA-MB-231 breast, 2.48% (active); in the assay on RXF 393 renal, 19.4%; in the assay on SF-268 CNS it was 81.3%. The growth in the assay on SF-295 CNS is 93.9%; in the assay on SF-539 CNS it was 59.6%; with UACC-257 melanoma, 15.5%; with M14 melanoma it was -73.6% (active).
For `CC(C)NC1CCC(Nc2ccnc3cc(Cl)ccc23)CC1` (stereo not given), the growth in the assay on DU-145 prostate is 111%; in the assay with K-562 leukemia, 56.3%; in the assay with MALME-3M melanoma it was 85.4%; in the assay with MDA-MB-231 breast, 76.5%; in the assay with RXF 393 renal, 49.2%; in the assay on SF-268 CNS, 99.6%. For the same compound, the growth with SF-295 CNS was 96.6%; in the assay with SF-539 CNS, 97.5%; in the assay on UACC-257 melanoma, 88.6%; in the assay on M14 melanoma, 93.2%.
In the case of `CCCCN1C(=O)/C(=c2\sc3n(c2=O)C2C(NN=3)N(CC)C(=O)N2CC)c2ccccc21` (stereo not given), the growth with DU-145 prostate was 8.48% (active); in the assay on K-562 leukemia, 5.85% (active); in the assay on MALME-3M melanoma it was 36.4%; in the assay with MDA-MB-231 breast, 8.32% (active); in the assay with RXF 393 renal, -29.5% (active); in the assay on SF-268 CNS, 42.5%. The growth in the assay with SF-295 CNS is 2.37% (active); with SF-539 CNS, -40.4% (active); in the assay with UACC-257 melanoma, -9.63% (active); in the assay with M14 melanoma it was 6.24% (active).
Consider `CCCCC(=O)Nc1ncc(Cc2ccc(Cl)cc2)s1`, for which the growth in the assay with DU-145 prostate is 89%; with K-562 leukemia, 37.5%; with MALME-3M melanoma, 81.3%; in the assay on MDA-MB-231 breast, 62.3%; with RXF 393 renal, 56.4%; in the assay with SF-268 CNS, 79.6%. For the same compound, the growth in the assay on SF-295 CNS is 74.6%; with SF-539 CNS it was 73.5%; with UACC-257 melanoma, 80.7%; in the assay with M14 melanoma, 61.1%.
As for `O=C(CCCCCCN1CC(=O)N2[C@H](c3cc(Br)cs3)c3[nH]c4ccccc4c3C[C@H]2C1=O)NO`, the growth in the assay with DU-145 prostate is 29.1%; in the assay with K-562 leukemia it was 10.2%; in the assay with MALME-3M melanoma, 18.6%; with MDA-MB-231 breast, 44%; in the assay on RXF 393 renal it was 18.7%; with SF-268 CNS it was 66.8%. Moreover, the growth was 45.8% with SF-295 CNS, 43.3% with SF-539 CNS, 27.7% in the assay on UACC-257 melanoma and 37.2% in the assay with M14 melanoma.
Consider `CO[C@H]1/C=C(/C)CCC[C@H](C)[C@H](O)[C@@H](C)C(=O)C(C)(C)[C@@H](O)CC(=O)O[C@@H]1/C(C)=C/c1csc(C)n1`, for which the growth was -48.1% (active) in the assay on DU-145 prostate; 13.9% in the assay with K-562 leukemia; 45.2% in the assay on MALME-3M melanoma; 10.3% with MDA-MB-231 breast; -23.4% (active) with RXF 393 renal; 36.5% in the assay with SF-268 CNS. For the same compound, the growth in the assay with SF-295 CNS is -17.8% (active); in the assay with SF-539 CNS, 1.38% (active); in the assay on UACC-257 melanoma, 56.2%; in the assay with M14 melanoma, 3.27% (active).
For the compound `Cc1nc2c(=O)[nH]c(SCC(=O)Nc3cccc(F)c3)nc2[nH]c1=O`, the growth in the assay on DU-145 prostate was 109%; in the assay on K-562 leukemia, 101%; in the assay on MALME-3M melanoma it was 105%; with MDA-MB-231 breast, 101%; in the assay on RXF 393 renal it was 106%; in the assay with SF-268 CNS, 102%. The growth in the assay with SF-295 CNS is 103%; with SF-539 CNS, 101%; in the assay with UACC-257 melanoma it was 98.9%; in the assay on M14 melanoma, 96.1%.
For `N#CC1=C(N)Oc2c(sc3c(F)cccc23)C1c1ccc(F)cc1` (stereo not given), the growth was 16.6% in the assay on DU-145 prostate; 11.1% in the assay with K-562 leukemia; 56.3% in the assay on MALME-3M melanoma; 39.6% in the assay with MDA-MB-231 breast; -16.5% (active) in the assay with RXF 393 renal; 54.4% in the assay on SF-268 CNS. The growth was 14.6% in the assay on SF-295 CNS, -14.3% (active) with SF-539 CNS, 60.5% in the assay on UACC-257 melanoma and 0.877% (active) in the assay on M14 melanoma.
Turning to `CN1CCN(c2ccc(NC(=O)c3nc4ccc5[nH]ncc5c4c4c3CCCC4)cc2C(F)(F)F)CC1`, the growth in the assay on DU-145 prostate is -27.9% (active); in the assay on K-562 leukemia, 7.04% (active); with MALME-3M melanoma, 33.1%; in the assay on MDA-MB-231 breast, 45.8%; in the assay on RXF 393 renal, 72.3%; in the assay with SF-268 CNS, 78%. The growth is 97.9% in the assay on SF-295 CNS, 89.6% in the assay with SF-539 CNS, 98.7% in the assay with UACC-257 melanoma and 79.5% in the assay on M14 melanoma.
With `CN(C)CCCn1c2c(c3ncccc3c1=O)C(=O)c1ccccc1-2`, the growth in the assay on DU-145 prostate was 39.3%; with K-562 leukemia it was 24.7%; with MALME-3M melanoma it was 61.9%; with MDA-MB-231 breast, 63.6%; with RXF 393 renal, 57.3%; in the assay with SF-268 CNS it was 42.3%. In addition, the growth in the assay on SF-295 CNS is 50.7%; with SF-539 CNS, 21%; in the assay on UACC-257 melanoma it was 72.8%; with M14 melanoma it was 48.6%.
As for `O=C1c2cccc3cccc(c23)C(=O)N1N1C(=O)c2cccc3c(N4CCOCC4)ccc(c23)C1=O`, the growth with DU-145 prostate is 110%; in the assay with K-562 leukemia, 102%; in the assay on MALME-3M melanoma, 78.8%; with MDA-MB-231 breast it was 76.3%; with RXF 393 renal, 93.4%; in the assay on SF-268 CNS, 96.2%. Further, the growth with SF-295 CNS is 90.7%; in the assay with SF-539 CNS it was 101%; with UACC-257 melanoma, 96.7%; in the assay on M14 melanoma it was 90%.
As for `CC1=C(C(=O)OC(C)C)C(c2ccc3c(c2)OCO3)NC(=S)N1` (stereo not given), the growth is 109% in the assay with DU-145 prostate; 107% in the assay with K-562 leukemia; 95.9% in the assay with MALME-3M melanoma; 101% in the assay on MDA-MB-231 breast; 106% in the assay on RXF 393 renal; 103% with SF-268 CNS. The growth with SF-295 CNS is 95.8%; in the assay with SF-539 CNS it was 98.9%; with UACC-257 melanoma, 100%; in the assay on M14 melanoma, 99%.
On to `CC(=O)N1N=C(c2ccc(Nc3nc(Nc4ccc(Cl)cc4)nc(Nc4ccc(Cl)cc4)n3)cc2)CC1c1ccco1` (stereo not given), for which the growth was 107% in the assay on DU-145 prostate; 79.5% in the assay with K-562 leukemia; 97.9% in the assay with MALME-3M melanoma; 92.7% with MDA-MB-231 breast; 71.1% in the assay with RXF 393 renal; 103% with SF-268 CNS. Moreover, the growth is 92.8% in the assay on SF-295 CNS, 96% in the assay on SF-539 CNS, 96.4% with UACC-257 melanoma and 90.5% in the assay with M14 melanoma.
Regarding `O=C1/C(=C/c2ccc(Cl)c(Cl)c2)CN(C(=O)C(Cl)Cl)C/C1=C\c1ccc(Cl)c(Cl)c1`, the growth is -76.1% (active) in the assay with DU-145 prostate; 0.245% (active) in the assay with K-562 leukemia; -57.6% (active) in the assay on MALME-3M melanoma; -34.2% (active) with MDA-MB-231 breast; -80% (active) in the assay with RXF 393 renal; -64.7% (active) with SF-268 CNS. Moreover, the growth in the assay on SF-295 CNS was -79.7% (active); with SF-539 CNS, -93.2% (active); in the assay with UACC-257 melanoma, -11.4% (active); in the assay with M14 melanoma it was -66.9% (active).
For `CN(CCn1sc(=O)n(Cc2ccccc2)c1=O)Cc1ccc2c(Cl)cc(Cl)c(O)c2n1`, the growth was 51.6% in the assay with DU-145 prostate; 13.7% in the assay on K-562 leukemia; 63.7% with MALME-3M melanoma; 46.4% in the assay on MDA-MB-231 breast; 53.7% in the assay on RXF 393 renal; 46.1% in the assay with SF-268 CNS. For the same compound, the growth is 30.5% in the assay on SF-295 CNS, 47.1% with SF-539 CNS, 78.5% in the assay with UACC-257 melanoma and 49.4% in the assay on M14 melanoma.
In the case of `CN1CCN(c2ccc(NC(=O)c3cncnc3Nc3ccc(OCc4ccccn4)c(Cl)c3)cc2)CC1`, the growth in the assay on DU-145 prostate was 56.5%; in the assay on K-562 leukemia, -21.4% (active); in the assay on MALME-3M melanoma, -55.1% (active); in the assay with MDA-MB-231 breast it was -11.2% (active); with RXF 393 renal, 27.9%; with SF-268 CNS it was 68.9%. Further, the growth with SF-295 CNS is 61%; with SF-539 CNS, -12.7% (active); in the assay with UACC-257 melanoma it was 39%; in the assay on M14 melanoma it was -72.8% (active).
For the compound `O=C(Cn1c(=O)sc2ccccc21)NNS(=O)(=O)c1ccccc1[N+](=O)[O-]`, the growth was 105% in the assay on DU-145 prostate; 98.9% in the assay with K-562 leukemia; 99.9% in the assay on MALME-3M melanoma; 104% with MDA-MB-231 breast; 119% in the assay with RXF 393 renal; 97% in the assay with SF-268 CNS. Moreover, the growth was 103% in the assay on SF-295 CNS, 99% with SF-539 CNS, 99.7% in the assay on UACC-257 melanoma and 99.4% in the assay on M14 melanoma.
As for `CC1(C)CC[C@]2(C(=O)O)CC[C@]3(C)C(=CC[C@@H]4[C@@]5(C)C/C(=C/O)C(=O)C(C)(C)[C@@H]5CC[C@]43C)[C@@H]2C1`, the growth with DU-145 prostate was 85.2%; in the assay on K-562 leukemia, 32.2%; in the assay with MALME-3M melanoma, 89.9%; with MDA-MB-231 breast it was 111%; with RXF 393 renal it was 93.7%; with SF-268 CNS, 57.2%. Also, the growth in the assay on SF-295 CNS is 79.9%; in the assay on SF-539 CNS, 29.2%; in the assay on UACC-257 melanoma, 91.6%; in the assay with M14 melanoma, 79.1%.
